# PubChem BioAssay (EPA / NIEHS)
# Active and inactive are the calls of the source. How the source made its calls: active means hit-call score of the fitted dose curve at least 0.9, where 1 is the maximum; inactive means score below 0.9.
# Assays:
# [1] = read-out: Matrix Metallopeptidase 1 (MMP1), MMP1 (gene 4312); experiment: BSK_BE3C_MMP1: BioMAP Diversity Plus: BE3C Assay for Matrix Metallopeptidase 1 (MMP1) Biomarker Activity (AID 2283024); conditions: primary human bronchial epithelial cells; actives raise or lower the signal
# How it was run: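 Dose cells, wait 24 h, run MMP1 ELISA; cells are human bronchial epithelial primaries. Both increases and decreases relative to DMSO counted.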
# [2] = read-out: Pselectin, SELP (gene 6403); experiment: BSK_4H_Pselectin: BioMAP Diversity Plus: 4H Assay for Pselectin Biomarker Activity (AID 2283026); conditions: primary human endothelial cells (HUVEC); actives raise or lower the signal
# How it was run: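 Human vascular endothelium from umbilical vein; P-selectin measured by ELISA at 24 h post-dose, with cytotoxicity checked by sulforhodamine B total-protein staining in parallel cultures (0.1% SRB after 10% TCA fixation, read at 560 nm).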
# [3] = BSK_4H_SRB: Viability Assessment in the BioMAP Diversity Plus: 4H Assay (AID 2283027); conditions: primary human endothelial cells (HUVEC);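 further: cells exposed to compound for 24 h before staining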;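 on AC50: curves fitted both ways versus DMSO so AC50 may be loss or gain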
# How it was run: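 Absorbance at 560 nm of SRB-stained total protein served as the viability read-out in confluent primary human umbilical vein endothelium 24 h after chemical treatment. Curves were fitted bidirectionally against DMSO as negative control.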
# [4] = BSK_BE3C_SRB: Viability Assessment in the BioMAP Diversity Plus: BE3C Assay (AID 2283028); conditions: primary human bronchial epithelial cells;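 on AC50: fitted both ways so AC50 may mark signal gain or loss versus DMSO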
# How it was run: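 Cells (human bronchial epithelial, primary) are treated with chemicals, and after 24 h the parallel cultures are fixed in 10% TCA. These are then stained with 0.1% SRB and read at 560 nm. Gain or loss of signal is fitted relative to DMSO.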
# [5] = read-out: Thrombomodulin, THBD (gene 7056); experiment: BSK_3C_Thrombomodulin: BioMAP Diversity Plus: 3C Assay for Thrombomodulin Biomarker Activity (AID 2283029); conditions: primary human endothelial cells (HUVEC); actives raise or lower the signal
# How it was run: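 Thrombomodulin ELISA, human primary HUVEC, 24 h post-dose; data fitted in both directions relative to DMSO.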
# [6] = read-out: Urokinase-type plasminogen activator receptor (uPAR), PLAUR (gene 5329); experiment: BSK_4H_uPAR: BioMAP Diversity Plus: 4H Assay for Urokinase-type plasminogen activator receptor (uPAR) Biomarker Activity (AID 2283030); conditions: primary human endothelial cells (HUVEC); actives raise or lower the signal
# How it was run: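 Cell-surface uPAR ELISA signal, measured 24 h after dosing human umbilical vein endothelial cells, was analyzed with bidirectional fitting relative to DMSO. Parallel SRB staining of total protein tracked overt cytotoxicity.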
# [7] = read-out: Vascular endothelial growth factor receptor 2 (Homo sapiens) (UniProt P35968); experiment: BSK_4H_VEGFRII: BioMAP Diversity Plus: 4H Assay for Vascular endothelial growth factor receptor 2 (VEGFR2) Biomarker Activity (AID 2283031); conditions: primary human endothelial cells (HUVEC); actives raise or lower the signal
# How it was run: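 ELISA read-out of VEGFRII in primary human umbilical vein endothelium, taken 24 h after chemical treatment. Responses are expressed relative to DMSO, with bidirectional fitting.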
# [8] = read-out: Human Leukocyte Antigen - DR isotype (HLADR), HLA-DRA (gene 3122); experiment: BSK_BE3C_HLADR: BioMAP Diversity Plus: BE3C Assay for Human Leukocyte Antigen - DR isotype (HLADR) Biomarker Activity (AID 2283032); conditions: primary human bronchial epithelial cells; actives raise or lower the signal
# How it was run: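 Signal came from an ELISA for HLA-DR in human bronchial epithelial primary cells harvested 24 h after treatment; gain- and loss-of-signal fitting used DMSO controls as reference.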
# [9] = read-out: Vascular cell adhesion molecule 1 (VCAM1), VCAM1 (gene 7412); experiment: BSK_4H_VCAM1: BioMAP Diversity Plus: 4H Assay for Vascular cell adhesion molecule 1 (VCAM1) Biomarker Activity (AID 2283033); conditions: primary human endothelial cells (HUVEC); actives raise or lower the signal;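 on outcome: cell-surface VCAM-1 protein measured by ELISA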
# How it was run: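 Endpoint derived from bidirectional fitting against DMSO controls of VCAM-1 ELISA signal in umbilical vein endothelial cells sampled at 24 h following treatment.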
# [10] = read-out: Interferon-gamma inducible Protein 10 (IP10), CXCL10 (gene 3627); experiment: BSK_BE3C_IP10: BioMAP Diversity Plus: BE3C Assay for Interferon-gamma inducible Protein 10 (IP10) Biomarker Activity (AID 2283034); conditions: primary human bronchial epithelial cells; actives raise or lower the signal
# How it was run: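 Using primary human bronchial epithelial cultures, the assay captures IP-10 by ELISA one day (24 h) after exposure. Parallel SRB staining of total protein flags overt cytotoxicity. Fits run bidirectionally relative to DMSO.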
# [11] = read-out: Monokine induced gamma interferon (MIG), CXCL9 (gene 4283); experiment: BSK_BE3C_MIG: BioMAP Diversity Plus: BE3C Assay for Monokine induced gamma interferon (MIG) Biomarker Activity (AID 2283035); conditions: primary human bronchial epithelial cells; actives raise or lower the signal;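 on outcome: MIG protein measured by ELISA in BE3C cultures after 24 h of dosing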
# How it was run: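 MIG level was determined by ELISA after 24 h chemical treatment of primary human bronchial epithelial cells. Values were fitted bidirectionally with DMSO as the negative control and activity baseline.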
# [12] = read-out: Plasminogen activator inhibitor-1 (PAI1), SERPINE1 (gene 5054); experiment: BSK_BE3C_PAI1: BioMAP Diversity Plus: BE3C Assay for Plasminogen activator inhibitor-1 (PAI1) Biomarker Activity (AID 2283037); conditions: primary human bronchial epithelial cells; actives raise or lower the signal
# How it was run: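 PAI-1 biomarker levels in treated human bronchial epithelial cells are determined by ELISA at 24 h. Both increases and decreases relative to DMSO are fitted.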
# [13] = read-out: urokinase plasminogen activator (uPA), PLAU (gene 5328); experiment: BSK_BE3C_uPA: BioMAP Diversity Plus: BE3C Assay for urokinase plasminogen activator (uPA) Biomarker Activity (AID 2283038); conditions: primary human bronchial epithelial cells; actives raise or lower the signal;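 on outcome: uPA protein level quantified by ELISA in cell cultures; uPA read one day after compound addition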
# How it was run: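 Bronchial epithelial cells (human, primary); chemical 24 h; uPA by ELISA; bidirectional fit vs DMSO. SRB (0.1%, after 10% TCA fixation, 560 nm) in parallel cultures for cytotoxicity.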
# [14] = read-out: Urokinase-type plasminogen activator receptor (uPAR), PLAUR (gene 5329); experiment: BSK_BE3C_uPAR: BioMAP Diversity Plus: BE3C Assay for Urokinase-type plasminogen activator receptor (uPAR) Biomarker Activity (AID 2283039); conditions: primary human bronchial epithelial cells; actives raise or lower the signal;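 on outcome: cells exposed to compound for one day before measurement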
# How it was run: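 A uPAR ELISA serves as the readout, taken 24 h after treating primary human bronchial epithelial cells. Responses in either direction are fitted against DMSO, which defines baseline activity.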
# [15] = read-out: Interleukin-6 (IL6), IL6 (gene 3569); experiment: BSK_CASM3C_IL6: BioMAP Diversity Plus: CASM3C Assay for Interleukin-6 (IL6) Biomarker Activity for (AID 2283040); conditions: primary human coronary artery smooth muscle cells; actives raise or lower the signal
# [16] = read-out: Tissue plasminogen activator (tPA), PLAT (gene 5327); experiment: BSK_BE3C_tPA: BioMAP Diversity Plus: BE3C Assay for Tissue plasminogen activator (tPA) Biomarker Activity (AID 2283041); conditions: primary human bronchial epithelial cells; actives raise or lower the signal;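 on outcome: tPA level quantified by ELISA one day after compound addition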
# How it was run: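 Bidirectional curve fitting relative to DMSO defined activity, with tPA detected by ELISA in chemically treated human bronchial epithelial primary cells at 24 hours.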
# [17] = read-out: Interleukin-8 (IL8), CXCL8 (gene 3576); experiment: BSK_CASM3C_IL8: BioMAP Diversity Plus: CASM3C Assay for Interleukin-8 (IL8) Biomarker Activity (AID 2283042); conditions: primary human coronary artery smooth muscle cells; actives raise or lower the signal;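 further: IL-8 protein level quantified by ELISA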
# [18] = read-out: Human Leukocyte Antigen - DR isotype (HLADR), HLA-DRA (gene 3122); experiment: BSK_CASM3C_HLADR: BioMAP Diversity Plus: CASM3C Assay for Human Leukocyte Antigen - DR isotype (HLADR) Biomarker Activity (AID 2283043); conditions: primary human coronary artery smooth muscle cells; actives raise or lower the signal;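 further: cell-surface HLA-DR protein level quantified by ELISA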
smiles,measurement,setting,value
O=[N+]([O-])C(Br)(CO)CO,outcome,[1],inactive
same,AC50,[2],20000 nM (active)
same,AC50,[3],20000 nM (active)
same,outcome,[4],inactive
same,outcome,[5],inactive
same,AC50,[6],31700 nM (active)
same,outcome,[7],inactive
same,outcome,[8],inactive
same,AC50,[9],27100 nM (active)
same,outcome,[10],inactive
same,outcome,[11],inactive
same,outcome,[12],inactive
same,AC50,[13],4020 nM (active)
same,outcome,[14],inactive
same,outcome,[15],inactive
same,outcome,[16],inactive
same,AC50,[17],34300 nM (active)
same,AC50,[18],29500 nM (active)
CCC[CH2][Sn]([Cl])([CH2]CCC)[CH2]CCC,AC50,[1],148 nM (active)
same,AC50,[2],148 nM (active)
same,AC50,[3],148 nM (active)
same,AC50,[4],148 nM (active)
same,AC50,[5],486 nM (active)
same,AC50,[6],148 nM (active)
same,AC50,[8],215 nM (active)
same,AC50,[9],148 nM (active)
same,AC50,[10],324 nM (active)
same,AC50,[11],162 nM (active)
same,AC50,[12],146 nM (active)
same,AC50,[13],148 nM (active)
same,AC50,[14],148 nM (active)
same,AC50,[15],1500 nM (active)
same,AC50,[16],227 nM (active)
same,AC50,[17],1010 nM (active)
same,AC50,[18],353 nM (active)
c1ccc2c(c1)-c1cccc3cccc-2c13,outcome,[1],inactive
same,outcome,[2],inactive
same,outcome,[3],inactive
same,outcome,[4],inactive
same,outcome,[5],inactive
same,outcome,[6],inactive
same,outcome,[8],inactive
same,outcome,[9],inactive
same,outcome,[10],inactive
same,outcome,[11],inactive
same,outcome,[12],inactive
same,outcome,[13],inactive
same,outcome,[14],inactive
same,outcome,[15],inactive
same,outcome,[16],inactive
same,outcome,[17],inactive
same,outcome,[18],inactive
O=C(O)C1C2CCC(O2)C1C(=O)O (stereo not given),outcome,[1],inactive
same,AC50,[2],16000 nM (active)
same,outcome,[3],inactive
same,outcome,[4],inactive
same,outcome,[5],inactive
same,AC50,[6],18600 nM (active)
same,outcome,[7],inactive
same,outcome,[8],inactive
same,AC50,[9],12100 nM (active)
same,outcome,[10],inactive
same,outcome,[11],inactive
same,outcome,[12],inactive
same,outcome,[13],inactive
same,outcome,[14],inactive
same,outcome,[15],inactive
same,AC50,[16],18600 nM (active)
same,outcome,[17],inactive
same,AC50,[18],4920 nM (active)
